Experimental findings from the supplement of paper PMC9446081 are described below.

Molecules are shown by their SMILES. The whole screen tested about 39,000 compounds, of which about 220 (0.56%) showed activity. This is one part of a sample in which actives are shown more often than they occur. A number with no mark means an inactive call.
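Further: Wild-type cells incubated without shaking, value is the mean of two biological replicates.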

This assay deals with Escherichia coli K-12 BW25113. Briefly: relative growth (OD600 normalised to plate interquartile mean) (fraction); higher = less growth inhibition, active = 0.2 or less. Particulars: 50 µM; LB; incubation time: overnight (16-24 h).
For the compound `CN[C@H]1C[C@@H](N)[C@H](O)[C@@H](O[C@@H]2O[C@H](CO)[C@H](O)[C@@H]3O[C@@]4(O[C@H]23)O[C@H]([C@@H](N)CO)[C@H](O)[C@H](O)[C@H]4O)[C@@H]1O`, the relative growth is 0.0323 (active).

In the case of `CCCCCCCCCCCCCCCC[N+](C)(C)C.[Br-]`, the relative growth was 0.0522 (active).

For the compound `CC(C)=CCCC1(C)C=Cc2c(O)c3c(c(CC=C(C)C)c2O1)OC12C(=CC4CC1C(C)(C)OC2(CC=C(C)C(=O)O)C4=O)C3=O` (centres undefined), the relative growth is 1.01.

On to `Cc1ccc(OC(=O)N(C)C[C@H]2OCc3ccccc3-c3c(n(C)c4ccccc34)C(=O)N([C@H](C)CO)C[C@@H]2C)cc1`, for which the relative growth is 1.

Consider `O=C(Cc1ccccc1)c1ccccc1`, for which the relative growth is 0.986.

Turning to `C[C@@]12C(=O)OC(=O)[C@]1(C)[C@H]1CC[C@@H]2O1`, the relative growth was 0.933.

As for `O=C1N[C@@H]2C(=C[C@H](O)[C@@H](O)[C@H]2O)c2cc3c(c(O)c21)OCO3`, the relative growth is 0.913.

As to `C[CH2][Hg][S]c1ccccc1C(=O)[O-].[Na+]`, the relative growth is 0.0484 (active).

Consider `CCC(=O)CCCCC[C@@H]1NC(=O)[C@H]2CCCCN2C(=O)[C@H]([C@@H](C)CC)NC(=O)[C@H](Cc2cn(OC)c3ccccc23)NC1=O`, for which the relative growth is 0.957.

For `CN[C@@H]1[C@@H](O)[C@@H](O[C@@H]2[C@@H](O)[C@H](O[C@H]3O[C@H](CN)CC[C@H]3N)[C@@H](N)C[C@H]2N)OC[C@]1(C)O.CN[C@@H]1[C@@H](O)[C@@H](O[C@@H]2[C@@H](O)[C@H](O[C@H]3O[C@H]([C@@H](C)N)CC[C@H]3N)[C@@H](N)C[C@H]2N)OC[C@]1(C)O.CN[C@@H]1[C@@H](O)[C@@H](O[C@@H]2[C@@H](O)[C@H](O[C@H]3O[C@H]([C@@H](C)NC)CC[C@H]3N)[C@@H](N)C[C@H]2N)OC[C@]1(C)O`, the relative growth is 0.624.

As for `NC(=O)c1ccc(N)nc1`, the relative growth is 0.986.

On to `C=C(C)[C@@H]1CCC(C)=C[C@H]1c1c(O)cc(CCCCC)cc1O`, for which the relative growth was 1.01.

On to `CCCCOC(=O)c1ccccc1C(=O)OCCCC`, for which the relative growth was 1.11.

Regarding `COc1ccc(C(CN(C)C)C2(O)CCCCC2)cc1.Cl` (centres undefined), the relative growth is 1.14.

On to `CC12CCC3c4ccc(OC(=O)N(CCCl)CCCl)cc4CCC3C1CCC2O` (centres undefined), for which the relative growth was 0.992.

For the compound `CN1C(=O)[C@]23CC4=CC=C[C@H](O)[C@H]4N2C(=O)[C@@]1(CO)SS3`, the relative growth was 0.0665 (active).

`CC(=O)O[C@H]1C[C@H](O[C@H]2[C@@H](O)C[C@H](O[C@H]3[C@@H](O)C[C@H](O[C@H]4CC[C@@]5(C)[C@@H](CC[C@H]6[C@@H]5C[C@@H](O)[C@]5(C)[C@@H](C7=CC(=O)OC7)CC[C@]65O)C4)O[C@@H]3C)O[C@@H]2C)O[C@H](C)[C@H]1O[C@@H]1O[C@H](CO)[C@@H](O)[C@H](O)[C@H]1O`: the relative growth was 0.986.

As to `CN1[C@@H]2CC[C@@H]1C[C@H](O)C2` (some centres undefined), the relative growth is 1.01.

For `Cc1c(N)nc([C@H](CC(N)=O)NC[C@@H](N)C(N)=O)nc1C(=O)N[C@H](C(=O)N[C@@H](C)[C@H](O)[C@@H](C)C(=O)N[C@@H](C(=O)NCCc1nc(-c2nc(C(=O)NCCC[S+](C)C)cs2)cs1)[C@@H](C)O)[C@@H](O[C@H]1O[C@H](CO)[C@H](O)[C@@H](O)[C@H]1O[C@H]1O[C@H](CO)[C@@H](O)[C@H](OC(N)=O)[C@@H]1O)c1cnc[nH]1`, the relative growth was 0.0324 (active).

With `O=[N+]([O-])C(Br)(CO)CO`, the relative growth is 0.0475 (active).

For the compound `CCOCC(=O)N1CC[C@H]2CNC[C@H]21`, the relative growth was 0.983.

`O=C([O-])Cc1ccccc1.[Na+]`: the relative growth is 0.934.

As to `CN(C)[C@@H]1C(=O)[C@@H](C(N)=O)C(=O)[C@@]2(O)C(=O)[C@H]3C(=O)c4c(O)ccc(Cl)c4[C@@](C)(O)[C@H]3C[C@@H]12`, the relative growth was 0.037 (active).

Regarding `CC(=O)OC1CCC2(C)C(CCC3C2CCC2(C)C(C4=CC(=O)OC4)C(OC(C)=O)CC32O)C1` (centres undefined), the relative growth is 1.01.

On to `c1cnc2[nH]cc(CN3CCNCC3)c2c1`, for which the relative growth was 0.977.

On to `CC(=O)OC1CC(OC2C(O)CC(OC3C(O)CC(OC4CCC5(C)C(CCC6C5CC(O)C5(C)C(C7=CC(=O)OC7)CCC65O)C4)OC3C)OC2C)OC(C)C1OC1OC(CO)C(O)C(O)C1O` (centres undefined), for which the relative growth was 0.995.

With `COP(=O)(OC)C(O)C(Cl)(Cl)Cl` (centres undefined), the relative growth was 0.874.

On to `CC(C)(O)/C=C/C(=O)[C@](C)(O)[C@H]1[C@H](O)C[C@@]2(C)[C@H]3CC=C4[C@@H](CC(=O)C(=O)C4(C)C)[C@]3(C)C(=O)C[C@]12C`, for which the relative growth is 0.979.

In the case of `CN(C)[C@@H]1C(=O)[C@H](C(N)=O)C(=O)[C@@]2(O)C(=O)[C@@H]3C(=O)c4c(O)cccc4[C@@](C)(O)[C@H]3C[C@@H]12`, the relative growth is 0.182 (active).

With `CO[C@@H]1C[C@@H](C[C@H]2CC[C@H](C)[C@H]([C@@H](C)C(=O)O)O2)O[C@]2(O[C@](C)([C@H]3CC[C@@](C)([C@H]4O[C@@H]([C@H]5O[C@@](O)(CO)[C@H](C)C[C@@H]5C)C[C@@H]4C)O3)C[C@H]2C)[C@@H]1C`, the relative growth is 0.945.

On to `CC=C1CC(C)C(O)(CO)C(=O)OCC2=CCN3CCC(OC1=O)C23` (centres undefined), for which the relative growth was 1.04.

Turning to `CC(=O)OC1CC2(C)C(c3ccoc3)CC3OC32C2(C)C(=O)C(O)=C3C(C)(C)C(=O)C=CC3(C)C12` (centres undefined), the relative growth is 1.06.

Regarding `Cc1nn[nH]n1`, the relative growth was 0.979.

For `CC1=C(O)C(=O)C=C2C1=CC=C1C2(C)CCC2(C)C3CC(C)(C(=O)O)CCC3(C)CCC12C` (centres undefined), the relative growth was 1.02.

Turning to `CCNC(=O)[C@H]1O[C@@H](n2cnc3c(N)ncnc32)[C@H](O)[C@@H]1O`, the relative growth was 0.996.

`Nc1ccc(Cl)cc1Cl`: the relative growth is 1.02.

Take `COc1cccc(C2(N)CCCC2)c1`: the relative growth was 1.02.

For `CC1(C)C(=O)C=CC2(C)C1=C(O)C(=O)C1(C)C2CCC2(C)C(c3ccoc3)CC3OC321` (centres undefined), the relative growth is 1.07.

`NNc1ccn([C@H]2O[C@@H](CO)[C@@H](O)[C@@H]2O)c(=O)n1`: the relative growth was 0.394.

For the compound `Oc1ccc(Cl)cc1Cc1cc(Cl)ccc1O`, the relative growth is 0.398.

For `Cc1nc2c(=O)n(C)c(=O)nc-2n(C)n1`, the relative growth was 0.0393 (active).

On to `COC(=O)[C@]1(Cc2ccccc2N=[N+]=[N-])N=C(c2ccc(OCCCO)cc2)O[C@@H]1c1ccccc1N=[N+]=[N-]`, for which the relative growth is 1.03.

`CN[C@@H]1[C@@H](O)[C@@H](O[C@@H]2[C@H](O)[C@@H](O[C@H]3O[C@H]([C@@H](C)O)[C@@H](O)[C@H](O)[C@H]3N)[C@H](N)C[C@@H]2N)OC[C@]1(C)O`: the relative growth was 0.484.

`CC(C)C12OC1C1OC13C1(C)CCC4=C(COC4=O)C1CC1OC13C2O` (centres undefined): the relative growth was 0.947.

`CCOP(=S)(OCC)Oc1nc(Cl)c(Cl)cc1Cl`: the relative growth was 1.06.

As for `[NH2][Pt]1([NH2])[O]C(=O)C2(CCC2)C(=O)[O]1`, the relative growth is 0.958.

Consider `CCCCCCCCCCCCCC(=O)O[C@@H]1[C@@H](C)[C@@]2(O)[C@@H](C=C(CO)C[C@]3(O)C(=O)C(C)=C[C@@H]23)[C@@H]2C(C)(C)[C@]12OC(C)=O`, for which the relative growth was 1.02.

As to `C[C@@H]1O[C@@H](O[C@H]2CC[C@]3(C=O)[C@H]4CC[C@]5(C)[C@@H](C6=CC(=O)OC6)CC[C@]5(O)[C@@H]4CC[C@]3(O)C2)[C@H](O)[C@H](O)[C@H]1O`, the relative growth was 1.

With `CN1C(=O)[C@@]23C[C@]4([C@@]56C[C@]78SS[C@](CO)(C(=O)N7[C@@H]5Nc5ccccc56)N(C)C8=O)c5ccccc5N[C@H]4N2C(=O)[C@@]1(CO)SS3`, the relative growth was 0.917.
